Screening results deposited in PubChem by National Center for Advancing Translational Sciences (NCATS).
Sampled rows, rich in hits. Any-hit rate of the full collection: about 21%.
TDP1 cell noCPT: qHTS for Inhibitors of human tyrosyl-DNA phosphodiesterase 1 (TDP1): qHTS in cells in absence of CPT; DT40 Tdp1-/- hTDP1 cells, no CPT, ATP luminescence, 48 h; Potency, µM (titrated, usually from 46.2 µM), for the others: top-dose activity change, negative = growth inhibition, usual class: inhibitors; hit rate 15% among 420,000; also: potency is read from the fitted curve at half-maximal effect; nearly all actives have a fitted effect of over 55% in size
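Chicken DT40 Tdp1-/- cells stably complemented with human TDP1 were seeded at 400 cells/well with DMSO in place of 20 nM camptothecin. After compound pinning, cells grew at least 48 hr at 37 °C; viability read by CellTiter-Glo luminescence.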
RORgamma inh: ROR gamma (mouse) transcription inhibition. P51450. Drosophila S2 Gal4-RORgamma UAS-luciferase reporter, 20 h. AID 2551. Potency, µM (highest dose often 53.6 µM), for inactives: at the highest dose activity change, negative = inhibition, hits mostly inhibitors. hit rate 5.4% among 310,000; also: potency is read from the fitted curve at half-maximal effect; nearly all actives have a fitted effect of over 60% in size
Target sequence (P51450 whole entry, looked up, the tested form may be a part): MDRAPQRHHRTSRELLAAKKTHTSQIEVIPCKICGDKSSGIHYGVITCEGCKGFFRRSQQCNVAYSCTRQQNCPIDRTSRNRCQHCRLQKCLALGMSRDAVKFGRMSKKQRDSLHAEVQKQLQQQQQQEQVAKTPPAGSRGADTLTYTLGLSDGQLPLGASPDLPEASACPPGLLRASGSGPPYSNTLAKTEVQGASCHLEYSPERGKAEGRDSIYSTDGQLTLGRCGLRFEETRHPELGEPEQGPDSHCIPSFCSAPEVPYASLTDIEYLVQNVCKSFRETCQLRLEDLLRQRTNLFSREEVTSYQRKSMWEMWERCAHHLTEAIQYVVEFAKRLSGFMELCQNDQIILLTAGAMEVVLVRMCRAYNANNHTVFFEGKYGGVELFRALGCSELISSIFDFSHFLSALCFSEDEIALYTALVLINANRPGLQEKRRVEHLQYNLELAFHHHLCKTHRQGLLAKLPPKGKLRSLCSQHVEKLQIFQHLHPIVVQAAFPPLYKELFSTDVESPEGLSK
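Stable Schneider cell line, Gal4 DNA-binding domain fused to ROR gamma, UAS-luciferase. Cmpd 1 hr RT → CuSO4 700 uM final → 20 hr RT → luciferase reagent 10 min → luminescence.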
IL-1B inflam inh: inflammasome signaling inhibition, IL-1 beta readout; THP-1 LPS/ATP IL-1B secretion, AlphaLISA, 16 h; stronger effect = lower value; hit rate 4.7% among 360,000; activity change, % at 57.5 µM; in the data active = activity change below about -50%; inconclusive = mostly about -30% to -49%
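THP-1 cells pretreated 1 hr with compounds (up to 57.5 uM final), then stimulated with LPS (250 ng/mL final) plus ATP (1.25 mM final); secreted IL-1B measured by AlphaLISA after 16 hr, decreased signal indicating inhibition.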
Gal4-VP16 FLuc: counter-screen for ROR gamma inhibitors: Gal4-VP16 reporter; Potency, µM (series often up to 53.6 µM), inactives show at the top dose activity, negative = inhibition, most hits filed as inhibitors; hit rate 3.5% among 310,000; Drosophila S2 Gal4-VP16 UAS-luciferase, luminescence, 20 h; AID 2546;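 also: Gal4-VP16 expression switched on by copper sulfate through the metallothionein promoter; potency is read from the fitted curve at half-maximal effect; nearly all actives have a fitted effect of over 50% in size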
ELG1 repair inh: ELG1-dependent DNA repair inhibition | HEK293T ELG1-luciferase reporter, luminescence, 16 h; DNA damage induced by 5-fluorouridine | Potency, µM (doses to about 46.1 µM), inactives show at the top dose activity change, negative = inhibition, actives largely listed as inhibitors | hit rate 2.3% among 330,000 | AID 504467; also: potency is read from the fitted curve at half-maximal effect; nearly all actives have a fitted effect of over 55% in size
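5-Fluorouridine DNA damage + compound/DMSO, 2,000 cells/well, 16 h, 37 °C/5% CO2. ONE-Glo, 30 min RT, luminescence. Readout = decrease in reporter signal.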
DT40 TDP1 CPT: growth inhibition of DT40 Tdp1-/-;hTDP1 cells with camptothecin (screen for TDP1 inhibitors); chicken DT40 Tdp1-/-;hTDP1 cells + 20 nM CPT, ATP luminescence, 48 h; hit rate 12% among 420,000; Potency, µM (highest dose often 46.2 µM), without a hit: at the top dose activity change, negative = growth inhibition, hits mostly inhibitors; also: potency is read from the fitted curve at half-maximal effect; nearly all actives have a fitted effect of over 55% in size
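Chicken DT40 Tdp1-/- cells complemented with human TDP1, 400 cells/well, exposed to compounds plus 20 nM camptothecin for at least 48 h at 37 C; viability read as ATP content by CellTiter-Glo luminescence.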
Active calls of the source: *; ? = inconclusive; . = no result given; [ ] = another dose, or the depositor's remark. Unless noted, calls follow the shape of the dose curve; as a rule, active = well fitted curve in the direction sought with a large enough effect; inconclusive = small, poorly fitted or top-dose-only effect, or another doubt; inactive = no such curve, though single readings can be large; an effect the other way counts as inactive or inconclusive. % is scaled to controls: 0 for no effect and ±100 for the full control effect.

SMILES	TDP1 cell noCPT	RORgamma inh	IL-1B inflam inh	Gal4-VP16 FLuc	ELG1 repair inh	DT40 TDP1 CPT
CCCOC(=O)CCCCCCCCC(O)CN1CCCCC1 (stereo not drawn)	-15%	?	0	-5%	-1%	-15%
COc1ccc(S(=O)(=O)Nc2cccc3ccc(O)cc23)cc1	7.3µM*	.	34	.	.	6.5µM*
COc1ccc(CNC(=O)CCn2cccn2)cc1	-7%	.	.	.	.	-1%
C[C@@H]1CN([C@@H](C)CO)S(=O)(=O)c2ccc(-c3cccc(C#N)c3)cc2O[C@@H]1CN(C)C(=O)c1ccc(F)cc1	21µM*	.	-26	.	.	?
CCCCOc1ccc(N(CC(=O)NCc2ccccc2)C(=O)c2csnn2)cc1	16µM*	38%	-9	19%	16%	?
CCOC(=O)c1cc2c(=O)c3cc(C)ccc3oc2nc1C	15µM*	30%	-2	-12%	?	?
O=C(NCC1CCC2(CCN(Cc3c[nH]c4ccccc34)CC2)O1)C1CCOCC1 (stereo not drawn)	-11%	.	.	.	.	-8%[9.04 µM]
Cc1cccc(NS(=O)(=O)c2ccc(C(=O)NCC(c3ccco3)N3CCCCC3)cc2)c1C (stereo not drawn)	23µM*	.	?	.	-17%	?
CCN1CCN(Cc2ccc(NC(=O)c3cc(NC(=O)c4nccnc4N)cc(OC)c3)cc2C(F)(F)F)CC1	?	-41%	?	3%	-17%	?
Cc1ccccc1C(=O)N1CC(=O)Nc2ccc(F)cc2C1c1ccc(F)cc1 (stereo not drawn)	?	10%	-23	-1%	-1%	1%
O=C(NCc1cccnc1)c1ccc(COc2ccc(Cl)cc2)cc1	10µM*	?	-15	?	0%	16µM*
Cc1[nH]nc2ncc(C(=O)c3cc(F)ccc3O)cc12	?	12%	0	3%	18µM*	?
COc1ccc(O)c(C2=Nc3ccccc3N=C(c3ccccc3)C2)c1	18µM*	0%	17	-11%	?	23µM*
Cc1ccc(NC(=O)CC(=O)Nc2ccc(C)cc2C)c(C)c1	0%	-8%	11	-5%	-22%	-11%
O=[N+]([O-])c1ccc(/C=N/n2c(C3CCCCC3)n[nH]c2=S)cc1	16µM*	1.4µM*	-21	?	29%	?
O=C(NCCN1C(=O)S/C(=C\c2ccc(Cl)c(Cl)c2)C1=O)c1ccc2c(c1)C(=O)N(Cc1ccncc1)C2=O	12µM*	?	?	?	9.2µM*	13µM*
O=C(NNC(=O)c1ccc([N+](=O)[O-])cc1C(=O)O)c1ccncc1	8%	-9%	42	7%	9%	8%
N#CCCN(Cc1ccccc1)C(=S)Nc1ccccc1	-20%	-41%	12	4%	0%	-15%
NC(c1ccccc1)c1csc(Nc2ccccn2)n1 (stereo not drawn)	21µM*	.	?	.	.	?
CC(C)C[C@H]1CNC(=O)C(=O)N1C[C@@H]1CCCN1C[C@H](Cc1ccc(O)cc1)N1C[C@H](Cc2ccccc2)N(CC2CCCCC2)C(=O)C1=O	?	.	-59*	.	.	?
NC(=O)c1ccc2c(=O)c(O)c(-c3cc(Cl)c(N)c(Cl)c3)[nH]c2c1	-5%	-20%	-6	-3%	7%	-19%
CC(C)(C)c1ccc(-c2nc(O)c(CC(=O)O)s2)cc1	.	11%	.	-11%	?	.
Cc1ccc(-n2nc3cc(C)c(N)cc3n2)cc1	5%	-24%	13	?	?	8%
Cc1ccc2nc(-c3cccc(Cl)c3)c(Cc3cccc(F)c3)n2c1	?	.	0	.	.	?
COc1cc(/C=N/NC(=O)COc2cccc(F)c2)ccc1OS(=O)(=O)c1ccc(C)cc1	26µM*	40%	3	4%	18µM*	18µM*
